The list is not random: actives were taken first. Their share in the collection is about 2.2%.
Shn3 3UTR inh: reduces Shn3 3'UTR luciferase signal in osteoblasts; 0.52% of 360,000 active; Clone20 osteoblast Shn3 3'UTR firefly luciferase, 24 h; inhibition, % at 12.5 µM;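 active = mean inhibition of at least 75% with every replicate also reaching 75%; inconclusive = mean inhibition at least 75% but some replicate below; inactive = mean inhibition below 75%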;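 also: 0% = median of neutral control wells and 100% = pilot-screen positive control compound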
TRPM1 prom inh: reduces MITF-dependent TRPM1 promoter luciferase signal; 0.83% of 330,000 active; SK-MEL-5 TRPM1 promoter luciferase, 24 h; inhibition, % at 12.5 µM; AID 488899;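 active = mean inhibition across replicates of 60% or more, whatever share of single replicates reaches that level; inconclusive = some that reach 60%, reason not given; inactive = mean inhibition across replicates below 60%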
EWS-Fli block: EWS/Fli transcriptional activity inhibition. A673 NR0B1-luciferase reporter, viability-normalised. inhibition, % at 12.6 µM. 0.67% of 350,000 active;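 active = mean inhibition of at least 50% after viability correction, with every replicate also passing that limit; inconclusive = mean reaches 50% but only one of two replicates passes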;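 also: firefly luciferase signal divided by Alamar Blue viability fluorescence both relative to DMSO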
LGR2 antag: blocks bursicon-induced cAMP signaling via Drosophila LGR2. 0.35% of 380,000 active. inhibition, % at 9.99 µM. HEK293 LGR2, CRE-luciferase, bursicon-stimulated, 4 h;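 active = drop in luminescence signal, shown as inhibition above about 50% in the replicate tests, limit read from the data, passing the limit was not always enough; inconclusive = probably only some replicates passing the limit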;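 also: agonist challenge used bursicon conditioned medium at about half maximal strength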
LMP1 NFkB inh: inhibitors of Epstein-Barr LMP1-induced NF-kappaB reporter. LMP1-induced NF-kappaB luciferase reporter cells, luminescence. inhibition, % at 12.5 µM. 0.69% of 350,000 active; in the data active = inhibition above about 41%; inconclusive = no clear call, values can overlap the other calls;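 also: 0% = neutral control wells and 100% = reference inhibitor control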
PAX8 inh HTS: inhibitors of PAX8 transcriptional activity in RMG-I cells; inhibition, % at 12.6 µM; RMG-I TPO-luciferase reporter, SteadyGlo, 24 h; 1.2% of 360,000 active;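 active = mean replicate inhibition at least 60% with every replicate also reaching 60%; inconclusive = only one of the two criteria is met; inactive = mean below 60% and not all replicates reaching 60%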;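 also: luciferase light reporting Pax8 driven TPO promoter activity; plate controls were median of neutral control wells for no effect and mitoxantrone controls for full effect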
An asterisk follows results filed as active; ? = inconclusive; . = not tested or not shown; ! = repeats disagree.

SMILES | Shn3 3UTR inh | TRPM1 prom inh | EWS-Fli block | LGR2 antag | LMP1 NFkB inh | PAX8 inh HTS
COc1ccc(NC(=O)N[C@@H]2CC[C@H](CCNC(=O)Nc3cc(F)ccc3F)O[C@@H]2CO)cc1 | . | . | . | 4.3 | . | .
O=C(NCCN1CCCC1)[C@H]1N[C@H]2c3ccc(C4=CCCCC4)c(=O)n3C[C@H]2[C@@H]1CO | . | . | 0.1 | -11.2 | . | -2.3
Cc1ccc(NC(=O)c2nc[nH]c2C(=O)NCCCCNC(=O)c2[nH]cnc2C(=O)Nc2ccc(C)cc2)cc1 | 38.4 | 2.6 | 17.7 | 1.9 | -3.0 | 80.3*
Cc1ccc(S(=O)(=O)Nc2ccc3c(c2)C(=O)N([C@H](C)CO)C[C@@H](C)[C@H](CN(C)S(=O)(=O)c2ccc(Cl)cc2)OCCCC[C@H](C)O3)cc1 | . | . | 23.0 | 2.8 | . | 87.8*
O=C(Nc1ccccc1)N1CCCCN2[C@@H](CO)[C@@H](c3ccc(-c4ccccc4)cc3)[C@@H]2C1 | . | . | 64.9* | 27.5 | . | -4.8
CC(=O)OC[C@]1(OC(C)=O)C[C@@]23CC[C@H]4[C@@](C)(CCC[C@@]4(C)C(=O)O)[C@@H]2CC[C@@H]1C3 | 13.2 | 0.1 | 5.9 | . | -0.3 | -12.6
CO[C@H]1CN(C)C(=O)c2ccc(NC(=O)CC(F)(F)F)cc2OC[C@@H](C)N(CC2CC2)C[C@H]1C | . | . | -9.1 | -9.2 | . | -3.7
O=S(=O)(c1ccccc1F)N1CC[C@@H]2[C@@H](CO)Nc3ccc(C4=CCCCC4)cc3[C@@H]21 | . | . | -8.4 | -16.7 | . | 82.6*
C[C@@H]1CN([C@H](C)CO)S(=O)(=O)c2ccc(-c3ccncc3)cc2O[C@H]1CN(C)C(=O)c1ccc2c(c1)OCO2 | . | . | 4.4 | -4.5 | . | .
CN(C)C1(CNC(=O)Nc2ccccc2)CCCCC1 | -7.8 | -7.2 | -6.3 | -8.2 | 42.5* | -8.8
COc1ccc(NC(=O)N(C)C[C@H]2Oc3ccc(NC(=O)C4CC4)cc3CC(=O)N([C@H](C)CO)C[C@@H]2C)cc1 | . | . | -5.4 | 4.0 | . | -16.2
COc1ccc(NC(=O)N(C)C[C@@H]2Oc3ccc(NC(=O)CCN4CCOCC4)cc3C(=O)N([C@H](C)CO)C[C@H]2C)cc1 | . | . | -7.9 | -0.8 | . | -6.4
Cc1noc(C)c1NC(=O)N(C)C[C@H]1OCCCC[C@@H](C)Oc2ccc(NS(=O)(=O)c3ccccc3)cc2C(=O)N([C@H](C)CO)C[C@H]1C | . | . | -0.9 | -5.8 | . | -29.7
O=C1CN(S(=O)(=O)Cc2ccccc2)C[C@H]2[C@H](c3ccc(C#CC4CC4)cc3)[C@H](CO)N12 | . | . | 7.2 | -0.3 | . | 5.4
CC1CC(C)C(=O)C(C(CC2CC(=O)NC(=O)C2)OC(=O)CC(=O)c2ccccc2)C1 (stereo unspecified) | 64.1 | 55.2 | 1.5 | 82.5* | 52.2* | 84.5*
O=C1C(=O)N(CCN2CCOCC2)C(c2ccccn2)/C1=C(/O)c1ccc(F)cc1 (stereo unspecified) | -22.5 | 4.4 | . | . | 0.6 | -13.3
C[C@@H]1CN([C@@H](C)CO)C(=O)c2cc(-c3ccccc3)cnc2O[C@@H]1CN(C)C(=O)NC1CCCC1 | . | . | 4.0 | -15.8 | . | 9.0
COC(=O)C1=C(C)N(Cc2ccc(C(F)(F)F)cc2)C(=NCc2ccccc2)NC1c1cccc(C(F)(F)F)c1 (stereo unspecified) | . | . | 34.0 | 7.6 | . | ?
O=C(C[C@@H]1CC[C@H](NC(=O)Cc2ccccn2)[C@H](CO)O1)NCCCN1CCOCC1 | . | . | 1.4 | 2.8 | . | -4.5
C[C@@H]1CN([C@@H](C)CO)C(=O)c2cccc(NS(C)(=O)=O)c2O[C@H]1CN(C)S(=O)(=O)c1ccc(F)cc1 | . | . | -1.0 | -6.1 | . | .
COc1cccc(C#Cc2ccc([C@H]3[C@@H](CO)N4C(=O)CN(C(C)=O)C[C@@H]34)cc2)c1 | . | . | . | -4.6 | . | .
C[C@@H](OC(=O)c1[nH]cnc1C(=O)N1CCc2ccccc2C1)c1ccccc1 | 4.2 | 12.5 | 0.4 | . | 84.9* | -15.3
COc1ccc(-c2nc3c(c(SCC(=O)Nc4cccc(O)c4)n2)Cc2c(CO)cnc(C)c2O3)cc1 | 9.8 | 6.5 | . | 15.7 | -11.3 | 88.2*
CCN1CCCC(OC(=O)C(c2ccccc2)c2ccccc2)C1 (stereo unspecified) | -32.8 | 3.4 | 1.5 | . | -12.7 | -8.1
COc1ccc(Cc2nnc(N/N=C/c3ccc(O)cc3)[nH]c2=O)cc1OC | 88.2* | 59.1 | . | 32.5 | 60.5* | 59.5
SMILES | Shn3 3UTR inh | TRPM1 prom inh | EWS-Fli block | LGR2 antag | LMP1 NFkB inh | PAX8 inh HTS
Cc1ccccc1-n1ncc2c([N+](=O)[O-])cc([N+](=O)[O-])cc21 | -3.8 | 67.0* | . | 3.5 | -2.1 | .
O=C(OCCN1C(=O)c2cccc3c(N4CCOCC4)ccc(c23)C1=O)c1ccccc1Cl | 86.1* | 41.0 | . | 75.6* | 13.8 | 9.1
CO[C@H]1CN(C)C(=O)c2ccc(NC(=O)C3CC3)cc2OC[C@H](C)N(CCC(F)(F)F)C[C@@H]1C | . | . | . | 7.9 | . | 3.6
C[C@@H]1CCCCO[C@H](CN(C)CC2CC2)[C@H](C)CN([C@@H](C)CO)C(=O)c2cc(NC(=O)Nc3ccc(C(F)(F)F)cc3)ccc2O1 | . | . | 75.5* | 13.5 | . | 27.7
COc1ccc(NC(=O)Nc2ccc3c(c2)C(=O)N([C@H](C)CO)C[C@@H](C)[C@H](CN(C)Cc2ccc(C(F)(F)F)cc2)OCCCC[C@H](C)O3)cc1 | . | . | 60.7* | 11.6 | . | 80.7*
CC(=O)O[C@H]1C(=O)[C@@]2(C)C([C@H](OC(=O)c3ccccc3)[C@]3(O)C[C@H](OC(=O)[C@H](O)[C@@H](NC(=O)c4ccccc4)c4ccccc4)C(C)=C1C3(C)C)[C@]1(OC(C)=O)CO[C@@H]1C[C@H]2O (stereo partly specified) | 12.0 | . | 54.5* | 6.8 | 0.1 | .
CO[C@H]1CN(C)C(=O)c2ccc(NC(=O)c3ccccc3)cc2OC[C@@H](C)N(C(=O)CN(C)C)C[C@@H]1C | . | . | 2.0 | -17.8 | . | .
C#CCOCCOCCOCCNc1nc(N2CCN(C(=O)CCCCCCCCCCNC(=O)Cn3cc(CCCCCN)nn3)CC2)nc(N2CCN(C(=O)CCCCCCCCCCNC(=O)[C@H](CO)n3cc(CCCCCN)nn3)CC2)n1 | 0.8 | -9.9 | . | . | 3.4 | .
COc1ccc(-n2cc(C(=O)c3ccccc3O)cn2)cc1 | 8.6 | -8.6 | 22.0 | ? | 49.9* | -18.9
CC1CCN(Cc2c(C(=O)N/N=C/c3cc(Cl)ccc3O)nnn2-c2nonc2N)CC1 | 90.1* | 35.4 | 19.2 | 9.2 | 34.7 | 5.3
Cc1ccc(C(=O)NCCC(=O)NCc2cc(=O)n(C)c(=O)n2C)cc1 | -11.6 | -5.6 | . | 5.0 | -6.2 | -8.0
CCc1ccc(N=c2c([N+](=O)[O-])nn(-c3ccc4c(c3)OCCO4)n2O)cc1 | 5.4 | 4.7 | 1.9 | -2.7 | 13.1 | 1.5
CCOc1ccc(OCC(=O)N(CCC2=CCCCC2)c2c(N)n(Cc3ccccc3)c(=O)[nH]c2=O)cc1 | 81.7 | 76.8* | 39.3 | 27.5 | -5.1 | -9.3
COc1ccc(-c2ccc3c(c2)[C@@H]2[C@@H](CCN2C(=O)NC2CCCCC2)[C@@H](CO)N3C)cc1 | . | . | -3.8 | -11.6 | . | 84.8*
CO[C@@H]1CN(C)C(=O)c2ccc(NS(=O)(=O)CC(F)(F)F)cc2OC[C@@H](C)N(C)C[C@@H]1C | . | . | 3.6 | 7.0 | . | -1.1
COC(=O)Cc1[nH]n(-c2nc3ccccc3s2)c(=O)c1C(C)=Nc1ccc(Cl)cc1 | -20.9 | 79.5* | 5.7 | -4.7 | 38.0 | -99.8
Fc1ccc(NC(=S)N/N=C/c2ccc(F)c(F)c2)cc1 | -15.7 | -3.0 | -7.5 | -95.8 | -2.4 | -1.3
CC(=O)Nc1ccc(SCC(=O)c2c(N)n(Cc3ccccc3)c(=O)n(C)c2=O)cc1 | 19.4 | -10.5 | -1.5 | -2.8 | 3.3 | -4.0

Source: PubChem
